The source made the active and inactive calls. Unless noted, no rule for the calls is given here.
What was measured:
[1] = tested on: Wnt5a (protein binding on small-molecule microarray); experiment: small molecules binding Wnt5a protein – biophysical, small-molecule microarray, 635/667 nm fluorescence, primary screen (AID 1142); conditions: 635 nm fluorescence, higher = more signal;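 also: fluorescence read at 667 nm with signal to noise per printed feature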
[2] = ATP-based viability of Huh7 replicon cells – cell-based, CellTiter-Glo luminescence, basal, 48 h, cytotoxicity control for HCV replication inhibitor project, primary screen (AID 1143); conditions: higher = more signal, called active from +8 up or from −8 down;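 also: Huh7 hepatoma cells carrying a hepatitis C replication reporter with no stimulus; test concentration not given here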
[3] = Pseudomonas biofilm growth suppression – PAO1 strain, BacTiter-Glo luminescence, LB-PBS, primary screen (AID 1144); conditions: P. aeruginosa PAO1 biofilm, 12 h, higher = more signal
[4] = basal CRE-LacZ reporter activity in PC12 – cell-based, unstimulated, primary screen (AID 1145); conditions: no forskolin, luminescence, 4.5 h, higher = more signal, called active from +8 up or from −8 down
[5] = forskolin-driven CRE-LacZ activity in PC12 – cell-based, CRE-LacZ reporter, forskolin-stimulated, primary screen (AID 1146); conditions: luminescence, 4.5 h, higher = more signal, called active from +8 up or from −8 down;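 also: PC12 cells with 6xCRE LacZ reporter stimulated by forskolin 10 µM; beta-galactosidase reporter signal reflecting CREB driven transcription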
[6] = molecular target: Streptavidin (Streptomyces avidinii) (UniProt P22629); experiment: compounds binding control protein streptavidin – biophysical, small-molecule microarray, 635/667 nm fluorescence, artefact control for SMM compound annotation, primary screen (AID 1147); conditions: higher = more signal;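 also: signal reflects streptavidin binding to arrayed compounds as a control protein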
[7] = probe aInhba binding on compound microarray – biochemical, small-molecule microarray, 635/667 nm fluorescence, primary screen (AID 1148); conditions: higher = more signal;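 also: score merges 667nm spot fluorescence with signal-to-noise for antibody binding to printed compounds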
Torsin-1A (Homo sapiens) [8] = molecular target: Torsin-1A (Homo sapiens) (UniProt O14656); experiment: TOR1A wild-type binding on microarray – cell lysate, small-molecule microarray, lysate, 635/667 nm, primary screen (AID 1149); conditions: COS7 hTOR1A-WT lysate, 635 nm fluorescence, higher = more signal
Torsin-1A (Homo sapiens) [9] = molecular target: Torsin-1A (Homo sapiens) (UniProt O14656); experiment: torsin A mutant lysate binding on microarrays – cell lysate, small-molecule microarray, COS7 lysate, 635/667 nm fluorescence, primary screen (AID 1150); conditions: COS7 hTOR1A mutant lysate, 635 nm fluorescence, higher = more signal;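 also: score pools 667 nm emission and signal to noise measuring lysate protein binding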
[10] = tested on: Sonic hedgehog protein (Shh); experiment: Sonic hedgehog microarray binding compounds – biochemical, small-molecule microarray, 635/667 nm fluorescence, primary screen (AID 1151); conditions: 635 nm fluorescence, higher = more signal;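 also: Shh protein binding to compounds spotted on small-molecule microarray slides; score combines spot fluorescence intensity with signal-to-noise across triplicate slides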

Torsin-1A (Homo sapiens), sequence (O14656 whole entry, looked up): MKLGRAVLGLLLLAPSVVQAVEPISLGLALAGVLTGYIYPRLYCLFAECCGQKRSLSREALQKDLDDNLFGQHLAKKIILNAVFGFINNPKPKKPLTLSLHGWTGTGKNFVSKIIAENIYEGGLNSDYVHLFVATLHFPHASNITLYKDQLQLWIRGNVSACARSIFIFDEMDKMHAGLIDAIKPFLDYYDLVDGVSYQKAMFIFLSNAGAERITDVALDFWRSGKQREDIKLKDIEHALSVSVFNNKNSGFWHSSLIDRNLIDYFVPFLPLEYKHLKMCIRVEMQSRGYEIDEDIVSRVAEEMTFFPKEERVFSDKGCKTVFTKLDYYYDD
Streptavidin (Streptomyces avidinii), sequence (P22629 whole entry, looked up): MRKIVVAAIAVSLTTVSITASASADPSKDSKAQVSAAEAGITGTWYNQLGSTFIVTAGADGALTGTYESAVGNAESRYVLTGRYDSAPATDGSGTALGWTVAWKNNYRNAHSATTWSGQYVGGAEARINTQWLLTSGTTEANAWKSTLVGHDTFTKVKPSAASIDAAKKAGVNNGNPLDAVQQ

Row | Compound | composite z-score [1] | z-score [2] | z-score [3] | z-score [4] | z-score [5] | composite z-score [6] | composite z-score [7] | composite z-score (Torsin-1A (Homo sapiens) [8]) | composite z-score (Torsin-1A (Homo sapiens) [9]) | composite z-score [10]
1 | NC(=O)[C@@]1(CCS(=O)(=O)c2ccccc2)COC(c2ccc(OCCCO)cc2)=N1 | 0.375 | -1.5 (inactive) | 1.59 (inactive) | 0.148 (inactive) | -1.35 (inactive) | 0.447 | -0.0044 | -0.0756 | 0.324 | -0.463
2 | NCCCC[C@@H]1NC(=O)[C@H]2C[C@@H](C(=O)O)[C@@H](c3cccc(OCCO)c3)N2C1=O | 0.424 | 0.0458 (inactive) | -0.0686 (inactive) | -0.943 (inactive) | 0.963 (inactive) | 1.99 | 0.15 | 1.18 | 1.7 | 1.85
3 | COc1ccccc1CN1C(=O)c2ccccc2[C@@H](C(=O)NCCCN(C)C)[C@@H]1c1ccc(CO)cc1 | 0.0968 | -2.77 (inactive) | -1.58 (inactive) | 0.531 (inactive) | -0.744 (inactive) | -0.523 | 0.0028 | -0.236 | -0.0195 | -0.0791
4 | CC(C)(C)OC(=O)CC[C@]1(C(N)=O)N=C(c2ccc(OCCCO)cc2)O[C@H]1c1ccccc1CN=[N+]=[N-] | 0.602 | 0.268 (inactive) | 0.201 (inactive) | 1.04 (inactive) | -0.671 (inactive) | 2 | 0.355 | 1.57 | 1.1 | -0.336
5 | CC(C)(C)OC(=O)CC[C@]1(C(=O)N2CCOCC2)N=C(c2ccc(OCCCO)cc2)O[C@H]1c1ccccc1CN=[N+]=[N-] | 1.07 | -0.569 (inactive) | -0.405 (inactive) | -0.263 (inactive) | -1.4 (inactive) | 1.08 | 0.279 | 1.12 | 1.58 | 0.242
6 | C=CCC(OC(C)=O)[C@@H]1[C@@H](N(Cc2ccc(-c3cccc(C(F)(F)F)c3)o2)C(=O)Cc2ccc(F)cc2)c2cc(OCCCO)ccc2N1C(=O)c1ccc2ccccc2c1 (stereo not given in full) | -0.314 | -0.376 (inactive) | -0.25 (inactive) | 0.279 (inactive) | 0.914 (inactive) | -0.488 | -0.2 | -0.954 | -0.244 | 0.718
7 | N#Cc1ccc(C(O)C2C=CC3C(=O)N(c4ccccc4)C(=O)C3N2Nc2ccc([N+](=O)[O-])cc2)cc1 (stereo not given) | 0.488 | -0.843 (inactive) | -0.532 (inactive) | -0.0696 (inactive) | -1.24 (inactive) | 1.86 | 0.252 | 0.0605 | 0.212 | -0.51
8 | C=CC[C@]1(C(=O)NCCCOC)N=C(c2ccc(OCCCO)cc2)O[C@H]1c1ccccc1 | 0.274 | -2.26 (inactive) | -0.747 (inactive) | 0.857 (inactive) | 0.15 (inactive) | -0.0374 | -0.0986 | 0.872 | 1.37 | -1.62
9 | CC(C)(C)N1CC=CC23O[C@@H]4/C=C\CCCOC(=O)C4[C@H]2C(=O)N(CCCCCCO)[C@@H]3C1=O (stereo not given in full) | -0.731 | -0.0711 (inactive) | -1.95 (inactive) | -0.224 (inactive) | -0.739 (inactive) | -1 | -0.0719 | 0.467 | 0.488 | -0.22
10 | COc1ccc([Si](C)(C)[C@@H]2[C@@H](CC(=O)N(CCO)Cc3ccccc3)O[C@]3(C(=O)N(Cc4ccc(N5CCC5=O)cc4)c4ccccc43)[C@H]2C)cc1 | -0.0009 | -5.9 (inactive) | -0.259 (inactive) | 5.16 (inactive) | 0.0245 (inactive) | -0.301 | -0.318 | -0.0822 | 0.134 | 0.7
11 | O=C(NCC(F)(F)F)[C@@H]1c2ccccc2C(=O)N(CC23CC4CC(CC(C4)C2)C3)[C@H]1c1ccc(CO)cc1 | 0.41 | -3.88 (inactive) | -2.52 (inactive) | -0.412 (inactive) | -1.46 (inactive) | -0.169 | 0.038 | 0.11 | 0.438 | 1.62
12 | C=CCC(OC(C)=O)[C@@H]1[C@@H](N(Cc2ccc(-c3cccc(C(F)(F)F)c3)o2)C(=O)c2cccc3ccccc23)c2cc(OCCCO)ccc2N1C(=O)c1ccc2ccccc2n1 (stereo not given in full) | -0.0713 | -1.33 (inactive) | -0.214 (inactive) | -0.258 (inactive) | 0.0155 (inactive) | -0.32 | -0.024 | 0.17 | -0.662 | 0.259
13 | COC(=O)[C@@]1(Cc2ccc(F)cc2)[C@H]2c3cc(C(=O)N(C)C)n(CCO)c3C[C@H]2CN1C(=O)c1ccccc1 | -0.0929 | -0.494 (inactive) | -0.0693 (inactive) | 0.773 (inactive) | 0.0355 (inactive) | -0.208 | 0.0464 | 0.149 | 0.297 | -0.653
14 | COCCOC(=O)N1C(=O)[C@@]2(c3ccccc31)[C@H](C(=O)N1CCCCCCC1)[C@H]1C(=O)O[C@H](c3ccccc3)[C@H](c3ccccc3)N1[C@@H]2c1ccc(O)cc1 | 1.21 | -2.11 (inactive) | -1.14 (inactive) | -1.15 (inactive) | -1.03 (inactive) | 2.17 | 2.13 | 2.14 | 2.57 | 2.17
15 | CCCCN1CC=CC23O[C@@H]4C=CCOC(=O)[C@@H]4[C@H]2C(=O)N(CCO)[C@@H]3C1=O (stereo not given in full) | -0.477 | -0.238 (inactive) | 1.1 (inactive) | 0.0605 (inactive) | 0.113 (inactive) | -0.94 | 0.059 | 0.0805 | -0.243 | -0.858
16 | C[C@]1(C(=O)NCC(F)(F)F)c2ccccc2C(=O)N(Cc2ccc(OC(F)(F)F)cc2)[C@H]1c1ccc(CO)cc1 | -0.151 | -2.8 (inactive) | 0.382 (inactive) | 0.324 (inactive) | 1.3 (inactive) | 0.0803 | -0.128 | -0.906 | 0.7 | 0.31
17 | C=CCNC(=O)[C@H]1[C@@H]2C(=O)O[C@@H](c3ccccc3)[C@@H](c3ccccc3)N2[C@@H](c2ccc(O)cc2)[C@]12C(=O)Nc1ccc(C#CC3=CCCCC3)cc12 | 0.121 | -3.15 (inactive) | -0.0901 (inactive) | -0.671 (inactive) | 0.21 (inactive) | 1.18 | 0.616 | 1.75 | 0.462 | 2
18 | CCN(CC)c1ccc(N2CC=CC34O[C@@H]5C=CCOC(=O)[C@@H]5[C@H]3C(=O)N(CCO)[C@@H]4C2=O)cc1 (stereo not given in full) | -0.403 | -0.271 (inactive) | 1.72 (inactive) | -0.0656 (inactive) | -0.599 (inactive) | -1.77 | 0.476 | -0.0491 | -0.669 | -0.198
19 | COc1ccc(C(O)C2C=CC3C(=O)N(C)C(=O)C3N2Nc2ccc([N+](=O)[O-])cc2[N+](=O)[O-])cc1OCc1ccccc1 (stereo not given) | 0.477 | 0.351 (inactive) | 0.967 (inactive) | 0.243 (inactive) | 0.706 (inactive) | 0.171 | 0.566 | 0.255 | 0.387 | -0.105
20 | CC(=O)c1ccc(C(O)C2C=CC3C(=O)N(C)C(=O)C3N2NC(=O)OC(C)(C)C)cc1 (stereo not given) | 0.468 | 0.847 (inactive) | 0.626 (inactive) | 0.246 (inactive) | 1.51 (inactive) | 1.83 | 0.182 | -0.0551 | 0.548 | -0.0538
21 | CO[C@H]1O[C@H](CO)[C@@H](OC(=O)Nc2ccc(C(F)(F)F)cc2)[C@H](OC(=O)Nc2ccccc2-c2ccccc2)[C@@H]1OC(=O)Nc1ccccc1-c1ccccc1 | 0.229 | -4.02 (inactive) | 0.821 (inactive) | 0.148 (inactive) | 0.892 (inactive) | 1.02 | 0.228 | 0.363 | 0.979 | 1.34
22 | NC(=O)NCC#Cc1ccc2c(c1)[C@]1(C(=O)N2)[C@H](C(=O)N2CCCCCCC2)[C@H]2C(=O)O[C@H](c3ccccc3)[C@H](c3ccccc3)N2[C@@H]1c1ccc(O)cc1 | 0.399 | 0.33 (inactive) | -0.209 (inactive) | 0.0695 (inactive) | -0.745 (inactive) | 1.05 | 1.51 | 0.529 | 0.676 | 1.22
23 | Cc1c(-c2ccc(-c3ccc(Cl)c(Cl)c3)o2)nc(-c2ccccc2)c2c1CO[Si]2(C(C)C)C(C)C | -0.0882 | -0.98 (inactive) | 0.163 (inactive) | -0.882 (inactive) | 1.86 (inactive) | -0.107 | -0.179 | -0.455 | -0.474 | 0.426
24 | C=C(/C(=C/C[C@@H](OC(C)=O)c1ccccc1OCCO)c1cc(C(=O)OC)ccc1OC)C(C)C | 0.332 | -1.94 (inactive) | 0.217 (inactive) | 16.2 (active) | -0.37 (inactive) | -0.576 | -0.024 | 0.212 | -0.461 | 1.02
25 | CCOC(=O)C1=CCC(c2cc3ccccc3[nH]2)N(S(=O)(=O)c2ccccc2[N+](=O)[O-])C1 (stereo not given) | 0.379 | -5.05 (inactive) | -0.295 (inactive) | -0.172 (inactive) | -0.0943 (inactive) | -0.141 | -0.101 | 0.0459 | 0.609 | -0.312
26 | CC(C)C[C@@H]1NC(=O)[C@@H]2C[C@H](C(=O)O)[C@H](c3ccc(O)cc3)N2C1=O | 0.415 | -0.393 (inactive) | -0.934 (inactive) | -0.114 (inactive) | -0.837 (inactive) | 0.741 | -0.013 | 0.656 | 1.05 | 1.74
27 | CCCCC(O)C1C=CC2C(=O)NC(=O)C2N1Nc1ccccn1 (stereo not given) | -0.0034 | 0.294 (inactive) | -0.314 (inactive) | -0.133 (inactive) | 0.438 (inactive) | 0.0033 | 0.0225 | 0.477 | 0.203 | -0.432
28 | COc1cccc(OC)c1C(=O)O[C@H]1[C@@H]2OC(=O)[C@H](Cc3cccc(Br)c3)C/C=C/C[C@@H](Cc3cccc(Br)c3)C(=O)O[C@H]2[C@@H](OC)O[C@@H]1CO | 0.125 | -1.74 (inactive) | -0.0318 (inactive) | -0.467 (inactive) | -0.201 (inactive) | -0.114 | -0.128 | -0.0031 | 0.529 | 1.23
29 | CCCC=C(CCC)[C@@H](NS(=O)(=O)c1ccc(Cl)cc1)c1ccccc1 | 0.0207 | -2.29 (inactive) | -0.527 (inactive) | 0.197 (inactive) | 0.261 (inactive) | 0.489 | 0.0807 | -0.721 | -0.292 | -1.12
